# Source: PubChem
# This is one part of a sample in which hits are shown more often than they occur.
# TSHR antag: Antagonists of the Thyroid Stimulating Hormone Receptor: HTS campaign; Thyrotropin receptor (Homo sapiens), P16473; AID 504810, 2011; 330,000 compounds, 0.2% hits; activity change, negative = inhibition, % at 11.5 µM; TSHR-expressing cells, TSH-stimulated cAMP HTRF, 2 h; hits give low values;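 active = activity change below a set negative limit, meaning inhibition stronger than a set level, cut at about -70% in these data; inconclusive = activity change between two set negative limits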; also: % is scaled to controls: 0 for no effect and ±100 for the full control effect
# Target sequence (P16473 whole entry, looked up): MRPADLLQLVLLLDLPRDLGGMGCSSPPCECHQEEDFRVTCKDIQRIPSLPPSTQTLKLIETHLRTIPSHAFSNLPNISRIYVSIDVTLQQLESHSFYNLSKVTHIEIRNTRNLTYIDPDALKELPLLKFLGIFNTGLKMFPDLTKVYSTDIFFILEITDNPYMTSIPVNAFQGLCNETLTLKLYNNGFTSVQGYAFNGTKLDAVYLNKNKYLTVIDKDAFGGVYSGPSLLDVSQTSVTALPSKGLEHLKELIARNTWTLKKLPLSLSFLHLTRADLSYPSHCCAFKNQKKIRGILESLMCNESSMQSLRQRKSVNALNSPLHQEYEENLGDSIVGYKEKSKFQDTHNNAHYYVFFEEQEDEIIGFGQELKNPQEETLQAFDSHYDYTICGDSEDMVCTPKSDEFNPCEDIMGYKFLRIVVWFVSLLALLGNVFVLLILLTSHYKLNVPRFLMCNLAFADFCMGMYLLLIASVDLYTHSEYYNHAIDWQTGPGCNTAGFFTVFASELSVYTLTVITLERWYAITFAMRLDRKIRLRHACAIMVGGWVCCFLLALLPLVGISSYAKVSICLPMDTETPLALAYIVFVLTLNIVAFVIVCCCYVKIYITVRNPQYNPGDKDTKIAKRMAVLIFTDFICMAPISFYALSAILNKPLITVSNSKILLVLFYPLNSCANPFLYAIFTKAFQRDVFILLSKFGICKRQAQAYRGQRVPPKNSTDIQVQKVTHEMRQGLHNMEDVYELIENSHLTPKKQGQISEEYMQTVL
#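 Inhibition of cAMP made by TSHR-expressing cells under TSH stimulation (4nM final, EC80; 2 h, 37 deg C) is quantified with a one-step lysis HTRF kit, anti-cAMP cryptate versus cAMP-d2.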
# NPSR antagonist: qHTS Assay for Antagonists of the Neuropeptide S Receptor: cAMP Signal Transduction; CHO-NPSR cells, cAMP TR-FRET, antagonist mode; AID 1461, 2008; 220,000 compounds, 1% hits; Potency, µM (top dose mostly 38.3 µM), inactives show at the highest dose activity change, negative = inhibition, most hits filed as inhibitors; Q6W5P4; also: potency is read from the fitted curve at half-maximal effect; % is scaled to controls: 0 for no effect and ±100 for the full control effect; nearly all actives have a fitted effect of over 50% in size
# HEK293 tox: qHTS of GLP-1 Receptor Inverse Agonists: Cytotox Screen; HEK293 cAMP-luciferase reporter cells, luminescence, 24 h; Potency, µM (doses to about 38.3 µM), without a hit: at the highest dose activity change, negative = inhibition, actives largely listed as inhibitors; 410,000 compounds, 0.13% hits; AID 624418, 2012;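 also: loss of luciferase light is scored as toxicity; potency is read from the fitted curve at half-maximal effect; % is scaled to controls: 0 for no effect and ±100 for the full control effect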
#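 Cells in DMEM/10% Nu serum/1% pen-strep, 1536-well format. Pre-incubated 12 h, dosed with 23 nL compound, incubated a further 24 h. Luciferase detection, 12 min at room temp, luminescence.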
# PTHR1 ag: qHTS for PTHR1 Agonists: Primary Screen | Parathyroid hormone/parathyroid hormone-related peptide receptor (Homo sapiens), Q03431 | HEK293 GP2 PTHR1 cells, GloSensor cAMP luminescence, 1 h | Potency, µM (series often up to 115 µM), for the others: at the highest dose activation, usual class: activators | 410,000 compounds, 0.075% hits; also: potency is read from the fitted curve at half-maximal effect; nearly all actives have a fitted effect of over 55% in size
#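 HEK-293-derived GP2 cells expressing PTHR1 and a GloSensor cAMP reporter, 3,000/well, plated overnight, given luciferin plus IBMX (each 0.5 mM as added) for 1 h at 37 °C, then compound for 1 h at 37 °C. Luminescence was read after 15 min at room temperature.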
# RXFP1 antag: qHTS Assay for Antagonists of the Relaxin Receptor RXFP1 | HEK293-RXFP1, relaxin-stimulated cAMP HTRF, 30 min; hits give low values | activity change, negative = inhibition, % at 57.5 µM | 350,000 compounds, 0.59% hits | AID 1259400, 2018;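 active = activity change of -60% or lower, but not beyond a set lower limit; inconclusive = change between -60% and -40%, or beyond the set limit; inactive = change above -40%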; also: % is scaled to controls: 0 for no effect and ±100 for the full control effect
# RXFP1 agonist: qHTS Assay for Agonists of the Relaxin Receptor RXFP1; Relaxin receptor 1 (Homo sapiens), Q9HBX9; Potency, µM (doses to about 57.5 µM), for inactives: at the top dose activation, most hits filed as activators; HEK293T-RXFP1 cAMP TR-FRET, 30 min; response scale: percent of porcine relaxin response, buffer zero; 370,000 compounds, 0.3% hits; also: potency is read from the fitted curve at half-maximal effect; % is scaled to controls: 0 for no effect and ±100 for the full control effect; nearly all actives have a fitted effect of over 60% in size
#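 HEK293 cells stably expressing RXFP1, treated 30 min at 37C with compounds plus PDE4 inhibitor Ro 20174; cAMP measured by HTRF TR-FRET. Normalized to buffer and 29 nM porcine relaxin; EC50 by Hill fit.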
# Starred values were filed as active, the others as inactive; i = inactive; ? = inconclusive; nt = no result given; [ ] = dose if it differs, or a comment. Unless noted, calls follow the shape of the dose curve; as a rule, active = well fitted curve in the direction sought with a large enough effect; inconclusive = small, poorly fitted or top-dose-only effect, or another doubt; inactive = no such curve, though single readings can be large; an effect the other way counts as inactive or inconclusive.
SMILES,TSHR antag,NPSR antagonist,HEK293 tox,PTHR1 ag,RXFP1 antag,RXFP1 agonist
CNc1oc(-c2ccc(F)cc2)nc1S(=O)(=O)c1ccccc1,-2,nt,-5%,-2%,17,14%
CC(=O)N1c2ccc(S(=O)(=O)N(C)Cc3ccco3)cc2CC1C (stereo not drawn),11,nt,-4%,-21%,35,0%
CCOc1cc(/C=C(\C#N)C(=O)Nc2cccc(C(=O)O)c2)cc(Br)c1OC(=O)c1ccc(OC)cc1,-5,nt,28%,i,-89*,-3%
CCS(=O)(=O)c1ncc(Cl)c(C(=O)Nc2ccc(S(=O)(=O)N3CCC(C)CC3)cc2)n1,-78*,nt,6%,-19%,?,2%
COc1cccc(/C=N/Nc2nnc3c(n2)[nH]c2ccccc23)c1OC,-4,-5%,-9%,i,-61*,-1%
Cc1cc(O)c(-c2cc(C(=O)Nc3ccc(S(=O)(=O)N4CCOCC4)cc3)[nH]n2)cc1C,-6,-15%[46.1 µM],-54%,?,-2,-1%
C/C(CC1CC(C)OC1=O)=N\NC(N)=S (stereo not drawn),11,49%,-11%,i,-9,1%
Cc1ccc(S/C=C\C(=O)c2ccccc2)cc1,-21,13µM*,?,i,-21,0%
CCOc1ccc(S(=O)(=O)NCCc2c(C)[nH]c3c(Cl)cccc23)cc1C,nt,nt,-9%,-25%,nt,-1%
Cc1cc(C)n2nc(N)c(N=Nc3ccccc3)c2n1,-11,26%,10µM*,-3%,-31,-1%
O=C(NCc1nnc2c(C(F)(F)F)cc(Cl)cn12)c1cccnc1,5,nt,2%,i,4,16µM*
FC(F)(F)c1cccc(-c2nc3nc(Cl)c(Cl)nc3[nH]2)c1,?,6.3µM*,-1%,-91%,9,21%
O=C(N/N=C/c1cc([N+](=O)[O-])ccc1O)c1ccc2c(c1)OCCO2,-19,-11%,3.5µM*,i,-7,-4%
CCCCCOc1ccc(C2SC(=O)NC2=O)cc1OCC (stereo not drawn),nt,nt,nt,nt,-32,nt
O=C(O)c1ccc(OCCN2CCCCC2)cc1,nt,nt,nt,nt,6,nt
O=C(CSc1ccc2nnc(-c3cccnc3)n2n1)Nc1ccc(F)cc1,6,nt,5%,i,12,?
COCCCn1c2nc3ccccc3nc2c2c(=O)n(Cc3ccc(Cl)cc3)cnc21,-10,-8%[46.1 µM],-14%,i,-1,3%
CCOC(=O)CC1C(=O)NCCN1c1nc2ccc(C)cn2c(=O)c1/C=C1\SC(=S)N(CC(C)C)C1=O (stereo not drawn),5,-56%,0%,-8%,-3,4%
CCC(Sc1ccc2nnc(-c3cccnc3)n2n1)C(=O)O (stereo not drawn),25,?,0%,?,nt,14µM*
COc1cc(C(=O)Nc2nnc(S(=O)(=O)N(C)c3ccccc3)s2)cc(OC)c1OC,nt,nt,-8%,-10%,-64*,0%
CCCc1cc(=O)[nH]c(SCC(=O)N2CCCC2=O)n1,-3,nt,-3%,i,7,-2%
Cc1cccc(CC(=O)NCC(=O)NCc2cc(=O)n(C)c(=O)n2C)c1,-90*,nt,3%,-5%,13,2%
[O-][n+]1cccc(/C(Cl)=N/OC[C@@H](O)CN2CCCCC2)c1,nt,nt,nt,nt,-9,nt
CCCN1C(=O)S/C(=C/c2ccc(N3CCOCC3)o2)C1=O,14,-26%,-5%,-17%,-92*,-5%
NC(=S)N/N=C/c1cccc(/C=N/NC(N)=S)c1,-6,0%,-11%,i,-23,-3%
SMILES,TSHR antag,NPSR antagonist,HEK293 tox,PTHR1 ag,RXFP1 antag,RXFP1 agonist
O=[N+]([O-])c1c(Nc2ccccc2O)cc(Cl)c2nonc12,-77*,nt,?,-30%,-75*,-2%
C(=N\Nc1nc(-c2cccnc2)nc2ccccc12)/c1ccccc1,-5,-17%,0%,i,-5,2%
Clc1ccc(OCCCNCc2ccccc2)c(Br)c1,-3,?,1%,-11%,-77*,-2%
Cc1ccnc2nc(C(=O)OCC(=O)NCCc3ccccc3)nn12,11,19%,17%,i,7,1%
CCOC(=O)c1c(-c2ccccc2)c[nH]c1C,nt,nt,0%,i,-88*,nt
COc1ccc(C2C(=O)c3ccccc3C2=O)cc1OC,14,13µM*,-6%,-17%,3,-2%
CC(C)[C@H](NS(=O)(=O)c1ccccc1)C(=O)OCC(=O)NC(=O)NC1CCCCC1,-16,nt,-2%,-25%,-2,nt
CCOC(=O)c1nn(C)c2[nH]c(=O)n(C)c(=O)c12,nt,nt,6%,-9%,-4,nt
CC1=C(CO)C(=O)OC([C@@H](C)C2CC[C@H]3C4C[C@H]5O[C@]56[C@@H](O)C=CC(=O)[C@]6(C)C4CC[C@]23C)C1 (stereo partly drawn),-39,5µM*,13µM*,-52%,nt,0%
CCn1c(/C=C/c2ccc(O)cc2)nc2ccccc2c1=O,-5,nt,5%,-38%,-71*,-1%
Cc1ccsc1C(=O)C1CCCN(Cc2cccn2-c2ccc(Cl)cn2)C1 (stereo not drawn),14,54%,?,-35%,-4,3%
C=C1N(C)c2cc([N+](=O)[O-])c(N)cc2C1(C)C,-6,-42%,2%[7.66 µM],i,-71*,-4%
COc1cc2c(cc1OC)/C(=C/C(=O)N1CCOCC1)NC(C)(C)C2,-10,9%[46.1 µM],40%,-5%,0,1%
CCCC(CC)Sc1nc2c([nH]1)c(=S)n(C)c(=O)n2C (stereo not drawn),nt,nt,0.89µM*,-32%,-19,nt
COc1ccc(-c2cc(-c3ccccc3)nc(SCC(=O)Nc3nccs3)c2C#N)cc1,13,?,50%,i,-5,?
O=C(N=C1SC2CS(=O)(=O)CC2N1c1ccc(F)cc1)C1CC1 (stereo not drawn),-109*,nt,-3%,i,-12,-3%
Cc1cc(C)cc(N2C(=O)C=CC2=O)c1,nt,nt,-27%,-33%,-85*,nt
O=C(CSc1cccc2cccnc12)N1CCCC1,4,-4%[46.1 µM],0.71µM*,-3%,-14,-2%
Nc1nc(SCc2ccc([N+](=O)[O-])cc2)c2ncn([C@@H]3O[C@H](CO)[C@H](O)[C@H]3O)c2n1,nt,-14%[46.1 µM],nt,nt,nt,nt
